Data from PubChem BioAssay (NCATS).
Results filed as inconclusive are left out. Activity calls are given as the source filed them. Unless noted, calls follow the shape of the dose curve; as a rule, active = well fitted curve in the direction sought with a large enough effect; inconclusive = small, poorly fitted or top-dose-only effect, or another doubt; inactive = no such curve, though single readings can be large; an effect the other way counts as inactive or inconclusive.

Legend:
[1] = target: Endonuclease 4 (Escherichia coli (strain K12)) (UniProt P0A6C1); experiment: Counterscreen for APE1 Inhibitors: qHTS Validation Assay for Inhibitors of Endonuclease IV (AID 1708); also: % is scaled to controls: 0 for no effect and ±100 for the full control effect
Procedure, shortened: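 Conditions: 2 nM enzyme, 50 nM TAMRA/BHQ-2 substrate, pH 7.5 Tris buffer with 2 mM MgCl2, RT. Compound preincubation 15 min; readout three fluorescence reads 60 s apart, third-minus-first.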

[2] = qHTS for differential inhibitors of proliferation of Plasmodium falciparum line 3D7 (AID 1876);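 also: parasite growth measured after three days of culture; 0% = vehicle wells and -100% = reference inhibitor wells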
[3] = qHTS for differential inhibitors of proliferation of Plasmodium falciparum line D10 (AID 1877);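 also: parasites grown with compound for 72 h before DNA staining; plate controls were vehicle wells for no effect and reference inhibitor wells for full effect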
[4] = qHTS for differential inhibitors of proliferation of Plasmodium falciparum line Dd2 (AID 1882); settings: Potency: Plasmodium falciparum Dd2 proliferation inhibition;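 also: series mostly up to about 29 µM; plate controls were DMSO vehicle for no effect and 0.29 µM artemisinin for full effect; nearly all actives have a fitted effect of over 65% in size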
Procedure, shortened: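 SYBR Green DNA fluorescence (ex 485, em 535 nm) after overnight lysis quantifies parasite growth; compound exposure lasted 72 h at 37 C on infected red cells at 2.5% hematocrit, 0.3% parasitemia (final). Artemisinin 0.29 uM and vehicle wells define normalization.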

[5] = qHTS for differential inhibitors of proliferation of Plasmodium falciparum line HB3 (AID 1886); settings: Potency: Plasmodium falciparum HB3 proliferation inhibition;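 also: parasites grown with compound for 72 h before SYBR Green readout; plate controls were vehicle for no effect and reference inhibitor for full effect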
[6] = Quantitative high throughput screen for delayed death inhibitors of the malarial parasite plastid, 96 hour incubation (AID 488745);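 also: luciferase-expressing P. falciparum in erythrocytes at 2% hematocrit and 0.1% parasitemia; series mostly up to about 29 µM; % is scaled to controls: 0 for no effect and ±100 for the full control effect; nearly all actives have a fitted effect of over 70% in size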
Procedure, shortened: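 Readout is firefly luciferase luminescence from an integrated reporter in P. falciparum; lower signal marks inhibited growth. Cultures at 2% hematocrit and 0.1% parasitemia were treated with compound across two generations (96 h, 37 C, 5% CO2).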

[7] = Quantitative high throughput screen for delayed death inhibitors of the malarial parasite plastid, 48 hour incubation (AID 488752); also: % is scaled to controls: 0 for no effect and ±100 for the full control effect; nearly all actives have a fitted effect of over 65% in size
Procedure, shortened: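 First, compound was pinned into RPMI 1640 medium containing 0.5% Albumax. Next, reporter-parasite-infected erythrocytes were added to 2% hematocrit and 0.1% parasitemia. After 48 h at 37 C under 5% CO2, luciferase detection reagent was added and luminescence read.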

[8] = target: M-phase phosphoprotein 8 (Homo sapiens) (UniProt Q99549); experiment: qHTS Validation Assay for Inhibitors for MPP8 Chromodomain Interactions with Methylated Histone Tails (AID 488949); also: nearly all actives have a fitted effect of over 55% in size; also: potency is read from the fitted curve at half-maximal effect;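 as to activity change, negative = inhibition: AlphaScreen signal from MPP8 chromodomain bound to biotinylated H3K9me3 peptide; top concentration of the series differs between compounds; % is scaled to controls: 0 for no effect and ±100 for the full control effect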
Procedure, shortened: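 AlphaScreen proximity signal from streptavidin donor and Ni-chelate acceptor beads (10 ug/mL each) reported binding of MPP8 to trimethyl-K9 H3(1-18) peptide, both at 50 nM. The complex formed 30 min before a 30 min compound exposure at room temperature, in PBS pH 7.4.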

[9] = target: Transient receptor potential cation channel subfamily V member 1 (Homo sapiens) (UniProt Q8NER1); experiment: HTS Assay for Compounds that Act as Enhancers of the Vanilloid Receptor 1 (AID 488979); also: 0% is about no effect
Procedure, shortened: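 TRPV1 cells loaded with Fluo-8 calcium dye; compound added and Ca2+ signal (ex 480/em 520 nm) followed 3 min, then capsaicin at EC20 added and read 2 more min to detect enhancement.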

[10] = target: Thyrotropin receptor (Homo sapiens) (UniProt P16473); experiment: qHTS Assay for Antagonists of the Thyroid Stimulating Hormone Receptor (AID 488980); also: series mostly up to about 58 µM; 0% is about no effect
Procedure, shortened: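 Inhibition of cAMP raised by EC80 TSH (4 nM final) was read by HTRF, with lysate cAMP competing against cAMP-d2 for cryptate antibody after 30 min at room temperature. The cells were transfected HEK293 held in phosphodiesterase inhibitor RO 20-1724 at 70 uM.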

[11] = target: Thyrotropin-releasing hormone receptor (Homo sapiens) (UniProt P34981); experiment: qHTS for Small Molecule Agonists and Allosteric Enhancers of Human TRH Receptor: Validation Screen for Agonists (AID 493127;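 active = calcium activation more than 3 SD above the typical response in the agonist read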;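 also: intracellular calcium rise by fluo-8 fluorescence before TRH EC20 addition; 0% is about no effect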); settings: TRH receptor agonist cell assay; at 2 µM; active compounds read high
Procedure, shortened: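 Compounds are added by online pintool to dye-loaded TRHR cells while fluorescence is recorded every second. A rise in calcium signal during the agonist read marks activation; a later 10 nM TRH addition (EC20) serves the separate enhancer mode.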

[12] = Validation screen for small molecules that induce DNA re-replication in SW480 colon adenocarcinoma cells (AID 504364); also: 0% is about no effect
Procedure, shortened: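 Image-based qHTS: compounds were incubated with SW480 cells for 48 hr, nuclei stained with Hoechst, and per-nucleus fluorescence intensity scanned to flag cells with excess DNA content.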

[13] = Viability counterscreen for antagonist of constitutive androstane receptor (CAR) against the NCATS DSHEA and TCM libraries (AID 1794837);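 also: compound exposure lasted 24 h before viability reading; 0% is about no effect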
Procedure, shortened: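 Viability was measured by CellTiter-Fluor fluorescence (405/540 nm, 1 hr) in HepG2-CYP2B6-hCAR cells. Cells were co-treated 24 hr with 48 uM CITCO (final), antagonist mode, and test substances.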

[14] = Viability counterscreen for agonist of constitutive androstane receptor (CAR) against the NCATS DSHEA and TCM libraries (AID 1794838);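 also: cells exposed to compound for 24 h; 0% is about no effect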
Procedure, shortened: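 Cell viability, from CellTiter-Fluor fluorescence (405/540 nm), was scored after a 24 h, 37C exposure of HepG2 cells carrying CYP2B6 reporter and hCAR to test substances in presence of 0.75 uM PK11195.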

[15] = target: Nuclear receptor subfamily 1 group I member 3 (Homo sapiens) (UniProt Q14994); experiment: Primary qHTS for agonist of constitutive androstane receptor (CAR) against the NCATS DSHEA and TCM libraries (AID 1794839);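 also: HepG2 cells expressing human CAR with a CYP2B6 reporter plus PK11195 antagonist; luciferase reporter luminescence read with ONE-Glo; 0% is about no effect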
Procedure, shortened: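 Agonist mode in presence of hCAR antagonist PK11195 (0.75 µM final): test substances, 24 h, 37 °C, on HepG2-CYP2B6-hCAR cells. Same-well readouts: fluorescence viability, then ONE-Glo luminescence; CITCO as reference agonist.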

[16] = HepG2 viability counterscreen (readout 2: ATP content) against the NCATS DSHEA and TCM libraries (AID 1794840);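 also: HepG2 cells exposed to substances for about 24 h; 0% is about no effect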
Procedure, shortened: (§1)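 Readout 1: cellular protease activity, GF-AFC substrate (25 uM final, 30 min, fluorescence 380/510 nm). Readout 2: ATP content by CellTiter-Glo luminescence after 30 min at RT. Both follow ~24 h exposure of HepG2 cells (1,000/well) to substances.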

[17] = HepG2 viability counterscreen (readout 1: protease activity) against the NCATS DSHEA and TCM libraries (AID 1794841);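 also: cells exposed to compounds for about 24 h before the protease read; 0% is about no effect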
Procedure, shortened: as §1

[18] = target: Cytochrome P450 2D6 (Homo sapiens) (UniProt P10635); experiment: Cytochrome P450 family 2 subfamily D member 6 (CYP2D6) small molecule antagonists: luciferase biochemical (cell-free) qHTS assay (AID 1645840; active = well fitted curve in the direction sought with a large enough effect in the repeat runs; an effect the other way counts as inactive or inconclusive; also: nearly all actives have a fitted effect of over 55% in size; also: potency is read from the fitted curve at half-maximal effect; as to activity change, negative = inhibition: series mostly up to about 57 µM; % is scaled to controls: 0 for no effect and ±100 for the full control effect)
Procedure, shortened: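 P450-Glo CYP2D6 system: proluciferin substrate converted by enzyme to luciferin, read by luminescence proportional to activity. Enzyme-substrate mix with compound 10 min at room temperature, then NADPH regeneration 1 h before detection reagent.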

[19] = target: Cytochrome P450 2C9 (Homo sapiens) (UniProt P11712); experiment: Cytochrome P450 family 2 subfamily C member 9 (CYP2C9) small molecule antagonists: luciferase biochemical (cell-free) qHTS assay (AID 1645842; active = well fitted curve in the direction sought with a large enough effect in the repeat runs; an effect the other way counts as inactive or inconclusive; also: series mostly up to about 57 µM; % is scaled to controls: 0 for no effect and ±100 for the full control effect; nearly all actives have a fitted effect of over 55% in size)
Procedure, shortened: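 P450-Glo CYP2C9 system: proluciferin substrate with enzyme in mix containing 0.4% BSA, 10 min at room temperature, then NADPH regeneration solution added and incubated 1 h at 37C. Detection reagent stopped reaction; luminescence read after 20 min as RLU.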

[20] = NCATS anti-infectives library activity on HEK293 viability as a counter-qHTS vs the C. elegans viability qHTS (AID 1745854);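 also: HEK293 cells exposed to compounds for 24 hr before the viability read; % is scaled to controls: 0 for no effect and ±100 for the full control effect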
Procedure, shortened: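 Counter-screen for cytotoxicity: HEK293, 24 hr, 37C, compounds up to 41.7 uM final (a dilution series, 1:5). Readout CellTiter-Glo luminescence, 10 min RT. Digitonin control, […] uM final.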

Chain of Cytochrome P450 2C9 (Homo sapiens) (P11712 whole entry, looked up): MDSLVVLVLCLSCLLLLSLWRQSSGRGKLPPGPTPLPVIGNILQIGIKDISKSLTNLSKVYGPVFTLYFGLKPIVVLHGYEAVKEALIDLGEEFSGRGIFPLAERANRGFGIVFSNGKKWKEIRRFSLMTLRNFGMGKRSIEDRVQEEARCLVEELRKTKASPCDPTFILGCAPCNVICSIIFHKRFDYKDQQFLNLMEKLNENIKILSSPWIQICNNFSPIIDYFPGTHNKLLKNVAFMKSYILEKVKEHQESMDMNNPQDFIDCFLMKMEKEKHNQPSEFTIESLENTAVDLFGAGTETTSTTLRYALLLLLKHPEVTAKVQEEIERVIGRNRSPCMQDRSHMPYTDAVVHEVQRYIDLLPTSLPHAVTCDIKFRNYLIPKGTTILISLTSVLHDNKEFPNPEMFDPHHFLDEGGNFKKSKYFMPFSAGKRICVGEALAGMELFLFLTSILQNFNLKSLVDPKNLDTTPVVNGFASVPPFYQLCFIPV
Chain of Cytochrome P450 2D6 (Homo sapiens) (P10635 whole entry, looked up): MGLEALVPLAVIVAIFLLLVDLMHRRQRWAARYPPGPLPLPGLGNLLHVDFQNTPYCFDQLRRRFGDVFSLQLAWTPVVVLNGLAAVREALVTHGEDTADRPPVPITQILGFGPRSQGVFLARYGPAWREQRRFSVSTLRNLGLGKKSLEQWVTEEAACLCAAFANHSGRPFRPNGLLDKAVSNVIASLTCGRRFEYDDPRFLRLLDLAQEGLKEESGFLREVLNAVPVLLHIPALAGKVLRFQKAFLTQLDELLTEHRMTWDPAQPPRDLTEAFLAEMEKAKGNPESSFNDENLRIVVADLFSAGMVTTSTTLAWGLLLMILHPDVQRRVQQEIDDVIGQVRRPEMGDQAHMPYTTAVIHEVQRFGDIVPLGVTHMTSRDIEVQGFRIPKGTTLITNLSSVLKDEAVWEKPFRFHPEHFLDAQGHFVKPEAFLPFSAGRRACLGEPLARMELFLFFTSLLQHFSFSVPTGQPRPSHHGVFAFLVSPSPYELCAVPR
Chain of Thyrotropin-releasing hormone receptor (Homo sapiens) (P34981 whole entry, looked up): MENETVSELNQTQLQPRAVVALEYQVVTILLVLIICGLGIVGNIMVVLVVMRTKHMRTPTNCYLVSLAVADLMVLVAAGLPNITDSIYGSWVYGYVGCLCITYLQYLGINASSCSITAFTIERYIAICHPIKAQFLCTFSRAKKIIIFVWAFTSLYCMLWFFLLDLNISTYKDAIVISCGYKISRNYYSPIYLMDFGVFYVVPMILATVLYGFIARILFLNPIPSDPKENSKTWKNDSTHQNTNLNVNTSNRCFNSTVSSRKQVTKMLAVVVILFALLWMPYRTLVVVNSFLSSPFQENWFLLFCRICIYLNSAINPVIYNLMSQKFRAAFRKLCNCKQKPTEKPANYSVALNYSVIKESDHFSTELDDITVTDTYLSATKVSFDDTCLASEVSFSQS
Chain of Thyrotropin receptor (Homo sapiens) (P16473 whole entry, looked up): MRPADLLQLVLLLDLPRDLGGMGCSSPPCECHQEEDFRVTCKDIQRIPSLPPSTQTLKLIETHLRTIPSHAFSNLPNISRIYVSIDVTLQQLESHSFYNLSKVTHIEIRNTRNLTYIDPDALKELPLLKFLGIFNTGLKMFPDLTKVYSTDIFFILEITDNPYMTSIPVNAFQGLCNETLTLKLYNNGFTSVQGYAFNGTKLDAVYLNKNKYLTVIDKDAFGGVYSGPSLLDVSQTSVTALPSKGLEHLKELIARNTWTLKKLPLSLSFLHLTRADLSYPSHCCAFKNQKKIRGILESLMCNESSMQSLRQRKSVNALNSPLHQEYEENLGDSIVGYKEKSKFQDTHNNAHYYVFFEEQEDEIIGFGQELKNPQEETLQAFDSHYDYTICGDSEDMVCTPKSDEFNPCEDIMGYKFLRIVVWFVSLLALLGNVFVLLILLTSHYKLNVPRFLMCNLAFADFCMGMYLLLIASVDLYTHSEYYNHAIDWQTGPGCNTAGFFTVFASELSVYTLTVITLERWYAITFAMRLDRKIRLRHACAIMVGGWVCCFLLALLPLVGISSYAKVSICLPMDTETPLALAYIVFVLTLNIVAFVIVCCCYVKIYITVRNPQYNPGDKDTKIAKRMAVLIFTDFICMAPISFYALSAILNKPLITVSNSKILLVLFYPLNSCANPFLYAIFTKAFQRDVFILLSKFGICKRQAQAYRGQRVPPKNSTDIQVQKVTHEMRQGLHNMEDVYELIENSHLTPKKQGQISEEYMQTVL
Chain of Transient receptor potential cation channel subfamily V member 1 (Homo sapiens) (Q8NER1 whole entry, looked up): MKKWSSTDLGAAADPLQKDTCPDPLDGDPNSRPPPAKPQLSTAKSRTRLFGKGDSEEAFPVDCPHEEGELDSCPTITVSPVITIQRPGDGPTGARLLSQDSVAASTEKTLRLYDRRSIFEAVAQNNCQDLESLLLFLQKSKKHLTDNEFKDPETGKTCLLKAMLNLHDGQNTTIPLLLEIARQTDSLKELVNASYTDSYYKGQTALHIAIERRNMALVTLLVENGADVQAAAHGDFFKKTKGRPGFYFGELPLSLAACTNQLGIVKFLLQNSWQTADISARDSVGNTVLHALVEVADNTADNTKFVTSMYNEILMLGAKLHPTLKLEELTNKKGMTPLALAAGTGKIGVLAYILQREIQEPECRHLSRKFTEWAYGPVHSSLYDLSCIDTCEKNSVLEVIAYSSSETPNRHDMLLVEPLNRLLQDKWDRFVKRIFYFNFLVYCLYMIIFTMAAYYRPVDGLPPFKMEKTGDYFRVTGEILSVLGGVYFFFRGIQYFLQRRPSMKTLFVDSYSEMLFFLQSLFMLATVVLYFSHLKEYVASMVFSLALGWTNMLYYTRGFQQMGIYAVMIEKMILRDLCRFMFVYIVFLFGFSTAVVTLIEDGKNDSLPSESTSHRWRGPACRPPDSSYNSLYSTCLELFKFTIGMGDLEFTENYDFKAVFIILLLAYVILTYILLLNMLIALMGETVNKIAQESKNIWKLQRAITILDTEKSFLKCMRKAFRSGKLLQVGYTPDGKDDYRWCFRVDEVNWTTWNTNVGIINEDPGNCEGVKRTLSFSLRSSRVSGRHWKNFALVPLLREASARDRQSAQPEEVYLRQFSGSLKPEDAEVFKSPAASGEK
Chain of Nuclear receptor subfamily 1 group I member 3 (Homo sapiens) (Q14994 whole entry, looked up): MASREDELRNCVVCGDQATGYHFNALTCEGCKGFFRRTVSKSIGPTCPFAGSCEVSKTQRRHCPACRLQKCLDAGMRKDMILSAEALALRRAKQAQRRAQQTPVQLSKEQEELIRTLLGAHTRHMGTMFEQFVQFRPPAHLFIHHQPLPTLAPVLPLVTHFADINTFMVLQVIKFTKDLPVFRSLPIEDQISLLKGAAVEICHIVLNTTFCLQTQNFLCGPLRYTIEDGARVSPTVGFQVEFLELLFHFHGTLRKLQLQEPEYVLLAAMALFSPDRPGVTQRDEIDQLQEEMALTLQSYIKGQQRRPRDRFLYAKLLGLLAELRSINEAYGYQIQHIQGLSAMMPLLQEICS
Chain of M-phase phosphoprotein 8 (Homo sapiens) (Q99549 whole entry, looked up): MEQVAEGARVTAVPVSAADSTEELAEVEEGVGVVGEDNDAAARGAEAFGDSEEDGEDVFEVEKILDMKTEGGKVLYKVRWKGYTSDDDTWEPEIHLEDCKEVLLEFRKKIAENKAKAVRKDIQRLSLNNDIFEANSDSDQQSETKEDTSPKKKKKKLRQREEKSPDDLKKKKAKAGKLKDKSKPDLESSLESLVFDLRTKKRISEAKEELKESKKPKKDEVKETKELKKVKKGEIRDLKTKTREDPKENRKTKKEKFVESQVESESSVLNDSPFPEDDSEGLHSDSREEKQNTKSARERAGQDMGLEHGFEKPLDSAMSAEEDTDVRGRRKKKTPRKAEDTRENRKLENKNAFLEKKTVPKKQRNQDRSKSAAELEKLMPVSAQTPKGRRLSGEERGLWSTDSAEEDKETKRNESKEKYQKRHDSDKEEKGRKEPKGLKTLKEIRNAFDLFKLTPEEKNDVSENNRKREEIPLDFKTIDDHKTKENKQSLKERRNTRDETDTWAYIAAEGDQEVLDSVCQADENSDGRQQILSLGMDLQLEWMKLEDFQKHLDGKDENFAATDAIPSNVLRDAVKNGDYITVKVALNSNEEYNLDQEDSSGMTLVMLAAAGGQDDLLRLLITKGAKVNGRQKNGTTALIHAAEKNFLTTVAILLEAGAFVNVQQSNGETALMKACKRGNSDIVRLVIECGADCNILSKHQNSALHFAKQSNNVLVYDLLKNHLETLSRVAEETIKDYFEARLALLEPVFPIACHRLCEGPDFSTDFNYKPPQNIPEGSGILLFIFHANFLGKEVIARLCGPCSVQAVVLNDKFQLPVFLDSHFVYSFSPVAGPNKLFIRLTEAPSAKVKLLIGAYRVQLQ

NCCNS(=O)(=O)c1cccc2cnccc12
inactive: Potency [1] | Potency [2] | Potency [3] | Potency [4] | Potency [5] | Potency [6] | Potency [7] | Potency [8] | outcome [9] | outcome [10] | activation [11] -0.5% | outcome [12]

CC/C=C\C/C=C\C/C=C\C/C=C\C/C=C\CCCCCC(=O)O
inactive: viability change, negative = cytotoxic [13] -12.7% [at 5 µM] | activity change, negative = cytotoxicity [14] -18.6% [at 5 µM] | activation [15] -16.7% [at 5 µM] | activity change, negative = cytotoxic [16] -0.254% [at 3.42 µM] | activity change, negative = inhibition [17] -1.31% [at 3.42 µM]

C[C@@H](C(=O)O)c1ccc(-c2ccccc2)c(F)c1
inactive: Potency [18] | Potency [19]

N#CC(=C(/N)Sc1ccccc1N)/C(C#N)=C(\N)Sc1ccccc1N
inactive: outcome [20]

C[N+](C)(C)CCC(=O)c1cccc2ccccc12
active: Potency [8] 10 µM
inactive: Potency [2] | Potency [3] | Potency [4] | Potency [5] | outcome [9] | outcome [10] | activation [11] 3.69% | outcome [12]

COc1cc(CNC(=O)CCCC/C=C\C(C)C)ccc1O
inactive: outcome [20]

Cc1nccn1CC1CCC2C(C1=O)c1ccccc1N2C (configuration not stated)
active: Potency [18] 12 µM
inactive: Potency [19]

CCCCC[C@H](O)CC(=O)CCc1ccc(O)c(OC)c1
inactive: outcome [13] | outcome [14] | outcome [15] | outcome [16] | outcome [17]

O=C1CCc2c(ccc3ccccc23)O1
inactive: outcome [20]

COc1ccc2c(c1)c(CC(=O)N1CCOCC1)c(C)n2C(=O)c1ccc(Cl)cc1
inactive: Potency [1] | Potency [6] | Potency [7] | outcome [9] | outcome [10] | activation [11] 1.25% | outcome [12]

O=C1CC[C@H](C(=O)O)N1
inactive: Potency [18] | Potency [19]
